Consider 5 molecules from PubChem BioAssay.

Test [1] can be described thus: anti-His antibody binders, primary screen, artefact control for SMM control protein annotation, biochemical, small-molecule microarray, 635 nm fluorescence (AID 1128).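 Also: score merges feature fluorescence with signal-to-noise for each printed compound spot.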 To be noted: anti-His Alexa647 antibody binding, higher = more signal.
The subject of test [2] is Human papillomavirus type 1a E7 protein (residues 1-88). The experiment in a line: HPV1a E7 small-molecule binders, primary screen, biochemical, small-molecule microarray, residues 1-88, 635 nm (AID 1129). To be noted: small-molecule microarray binding, fluorescence 635 nm; higher = more signal.
For test [3], the target named is Focal adhesion kinase 1 (Homo sapiens) (UniProt Q05397). The experiment in a line: small-molecule microarray binders of FAK, primary screen, biochemical, 635/667 nm fluorescence, BSA, DTT (AID 1130).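 Also: composite of spot emission at 667 nm and signal to noise over triplicate slides.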 To be noted: PTK2 binding, 635 nm fluorescence, higher = more signal.
Chain of Focal adhesion kinase 1 (Homo sapiens) (Q05397 whole entry, looked up): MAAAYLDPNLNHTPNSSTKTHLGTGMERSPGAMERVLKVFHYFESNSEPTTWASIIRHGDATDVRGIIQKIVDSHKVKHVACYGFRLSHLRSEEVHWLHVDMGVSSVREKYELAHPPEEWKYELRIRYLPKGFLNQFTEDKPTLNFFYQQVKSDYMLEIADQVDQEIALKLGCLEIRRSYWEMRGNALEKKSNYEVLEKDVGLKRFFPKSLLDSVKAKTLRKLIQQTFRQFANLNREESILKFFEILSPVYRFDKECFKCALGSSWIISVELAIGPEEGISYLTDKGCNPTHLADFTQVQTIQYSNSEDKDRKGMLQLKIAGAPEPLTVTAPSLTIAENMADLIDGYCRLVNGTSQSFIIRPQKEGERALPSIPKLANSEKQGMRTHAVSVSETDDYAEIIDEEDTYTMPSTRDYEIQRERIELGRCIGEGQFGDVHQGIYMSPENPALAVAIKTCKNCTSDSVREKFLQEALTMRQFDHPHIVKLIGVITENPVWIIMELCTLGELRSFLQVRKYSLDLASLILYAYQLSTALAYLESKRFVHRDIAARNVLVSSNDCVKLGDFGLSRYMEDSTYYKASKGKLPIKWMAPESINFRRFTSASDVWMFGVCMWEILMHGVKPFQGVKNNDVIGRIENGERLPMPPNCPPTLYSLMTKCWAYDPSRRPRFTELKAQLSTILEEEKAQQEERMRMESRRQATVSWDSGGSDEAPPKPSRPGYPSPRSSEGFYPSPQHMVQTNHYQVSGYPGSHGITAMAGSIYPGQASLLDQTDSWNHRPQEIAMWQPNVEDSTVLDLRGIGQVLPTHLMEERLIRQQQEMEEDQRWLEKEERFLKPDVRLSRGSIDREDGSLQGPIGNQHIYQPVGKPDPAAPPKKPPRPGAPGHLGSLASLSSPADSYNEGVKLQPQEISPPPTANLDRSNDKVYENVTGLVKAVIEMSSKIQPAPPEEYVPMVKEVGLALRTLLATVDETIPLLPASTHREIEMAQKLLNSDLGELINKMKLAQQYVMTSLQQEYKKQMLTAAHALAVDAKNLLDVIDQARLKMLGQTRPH
The test system of test [4] is Fibrinogen (Alexa647-labelled). The experiment in a line: fibrinogen binders on compound microarrays, profiling panel, artefact control for SMM control-protein annotation, biochemical, small-molecule microarray, 635/667 nm fluorescence (AID 1131).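 Also: z-score merges 667 nm fluorescence with per-spot signal-to-noise over triplicate slides.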 To be noted: fibrinogen-A647 binding fluorescence, higher = more signal.
Test [5] concerns the target Follistatin (Homo sapiens) (UniProt P19883). Put plainly: follistatin binders on small-molecule microarrays, primary screen, biochemical, small-molecule microarray, 635/667 nm fluorescence (AID 1132). To be noted: FST binding, 635 nm fluorescence, higher = more signal.
Test [6] concerns the target Fibroblast growth factor 2 (Homo sapiens) (UniProt P09038). Put plainly: FGF2 binders on small-molecule microarrays, primary screen, biochemical, small-molecule microarray, 635/667 nm fluorescence (AID 1133). To be noted: small-molecule microarray binding, FGF2, fluorescence 635/667; higher = more signal.
Test [7] can be described thus: mitochondrial membrane potential change in A549 cells, profiling panel, cell-based, JC-1 fluorescence, basal, 24 h, 100 nL (AID 1138).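 Also: A549 lung adenocarcinoma cells under basal conditions with no added stimulus; test concentration not given here.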 To be noted: higher = more signal.
Another test concerns Lefty1. The experiment in a line: Lefty1 binders on small-molecule microarrays, primary screen, biochemical, small-molecule microarray, 635/667 nm fluorescence (AID 1139). To be noted: small-molecule microarray binding, fluorescence 635/667; higher = more signal.
The test system of test [8] is wheat germ agglutinin (Triticum aestivum), Alexa647-labelled. The experiment in a line: wheat germ agglutinin binders on compound microarrays, profiling panel, artefact control for SMM control-protein annotation, biochemical, small-molecule microarray, 635/667 nm fluorescence (AID 1140).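 Also: score merges 667 nm feature emission with signal to noise over triplicate slides.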 To be noted: WGA-A647 binding, 635 nm fluorescence, higher = more signal.
In test [9] the target is Luciferin 4-monooxygenase (Photinus pyralis) (UniProt P08659). The experiment in a line: firefly luciferase enzyme inhibitors, primary screen, biochemical, luminescence, purified enzyme, 2006 set (AID 1141).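 Also: cell-free assay with purified firefly luciferase at 100 ng per well in PBS; test concentration not given here.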 To be noted: SteadyGlo luminescence, 30 min, higher = more signal, called active from +8 up or from −8 down.
Chain of Luciferin 4-monooxygenase (Photinus pyralis) (P08659 whole entry, looked up): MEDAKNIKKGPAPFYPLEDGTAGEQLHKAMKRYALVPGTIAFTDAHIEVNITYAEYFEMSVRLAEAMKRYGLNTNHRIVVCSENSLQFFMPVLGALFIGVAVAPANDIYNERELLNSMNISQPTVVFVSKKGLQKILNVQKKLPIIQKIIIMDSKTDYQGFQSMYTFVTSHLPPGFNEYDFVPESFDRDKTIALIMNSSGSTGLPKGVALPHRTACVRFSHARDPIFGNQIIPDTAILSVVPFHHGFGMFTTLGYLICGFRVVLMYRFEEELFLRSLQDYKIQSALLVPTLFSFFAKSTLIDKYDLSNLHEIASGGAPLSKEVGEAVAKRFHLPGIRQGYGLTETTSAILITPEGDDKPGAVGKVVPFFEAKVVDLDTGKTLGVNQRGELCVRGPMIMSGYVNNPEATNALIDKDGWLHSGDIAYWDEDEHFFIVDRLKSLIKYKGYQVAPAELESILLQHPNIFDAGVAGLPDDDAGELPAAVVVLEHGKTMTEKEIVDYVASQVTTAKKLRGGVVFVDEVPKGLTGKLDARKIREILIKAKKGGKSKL
In test [10] the test system is Wnt5a (protein binding on small-molecule microarray). The experiment in a line: Wnt5a binders on small-molecule microarray, primary screen, biophysical, 635/667 nm fluorescence (AID 1142).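 Also: fluorescence read at 667 nm with signal to noise per printed feature.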 To be noted: 635 nm fluorescence, higher = more signal.
Test [11] in a line: cell viability in Huh7 cells, primary screen, cytotoxicity control for HCV replication inhibitor project, CellTiter-Glo luminescence, basal, 48 h (AID 1143).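 Also: Huh7 hepatoma cells carrying a hepatitis C replication reporter with no stimulus; test concentration not given here.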 To be noted: Huh7 HCV replicon, higher = more signal, called active from +8 up or from −8 down. A general note: ATP-based viability assays read luminescence as a measure of living cells.
A short description of test [12]: P. aeruginosa biofilm formation inhibitors, primary screen, PAO1 strain, BacTiter-Glo luminescence, LB-PBS (AID 1144). To be noted: 12 h, higher = more signal.
The nature of test [13]: CREB reporter modulators without forskolin, primary screen, cell-based, PC12, CRE-LacZ reporter, unstimulated (AID 1145). To be noted: no forskolin, luminescence, 4.5 h, higher = more signal, called active from +8 up or from −8 down.
Test [14] is described as follows: CREB reporter modulators under forskolin, primary screen, cell-based, PC12, CRE-LacZ reporter, forskolin-stimulated (AID 1146).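 Also: PC12 cells with 6xCRE LacZ reporter stimulated by forskolin 10 µM; beta-galactosidase reporter signal reflecting CREB driven transcription.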 To be noted: luminescence, 4.5 h, higher = more signal, called active from +8 up or from −8 down.
The target of test [15] is Streptavidin (Streptomyces avidinii) (UniProt P22629). Put plainly: streptavidin binders on small-molecule microarray, primary screen, artefact control for SMM compound annotation, biophysical, 635/667 nm fluorescence (AID 1147).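 Also: signal reflects streptavidin binding to arrayed compounds as a control protein.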 To be noted: streptavidin binding, higher = more signal.
Chain of Streptavidin (Streptomyces avidinii) (P22629 whole entry, looked up): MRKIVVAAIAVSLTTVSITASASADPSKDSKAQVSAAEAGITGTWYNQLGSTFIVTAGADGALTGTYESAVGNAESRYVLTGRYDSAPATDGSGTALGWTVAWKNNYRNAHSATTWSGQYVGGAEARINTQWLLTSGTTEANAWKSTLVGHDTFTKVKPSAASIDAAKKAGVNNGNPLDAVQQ
A short description of test [16]: small-molecule binders of probe aInhba, primary screen, biochemical, small-molecule microarray, 635/667 nm fluorescence (AID 1148).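 Also: score merges 667nm spot fluorescence with signal-to-noise for antibody binding to printed compounds.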 To be noted: higher = more signal.
For test [17], the target named is Torsin-1A (Homo sapiens) (UniProt O14656). The experiment in a line: torsin A binders from cell lysate, primary screen, small-molecule microarray, wild-type, 635/667 nm (AID 1149). To be noted: COS7 hTOR1A-WT lysate, 635 nm fluorescence, higher = more signal.
Chain of Torsin-1A (Homo sapiens) (O14656 whole entry, looked up): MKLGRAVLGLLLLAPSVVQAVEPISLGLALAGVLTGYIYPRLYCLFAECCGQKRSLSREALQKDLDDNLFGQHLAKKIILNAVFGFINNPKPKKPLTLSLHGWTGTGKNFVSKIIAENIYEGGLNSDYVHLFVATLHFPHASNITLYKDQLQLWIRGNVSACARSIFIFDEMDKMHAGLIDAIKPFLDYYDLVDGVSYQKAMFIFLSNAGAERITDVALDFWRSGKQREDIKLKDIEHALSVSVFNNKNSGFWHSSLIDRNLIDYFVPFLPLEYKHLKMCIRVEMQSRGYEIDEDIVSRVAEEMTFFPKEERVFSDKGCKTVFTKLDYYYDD
Test [18] has the same target. Put plainly: small-molecule binders of mutant TOR1A in lysate, primary screen, cell lysate, small-molecule microarray, COS7 lysate, 635/667 nm fluorescence (AID 1150).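 Also: score pools 667 nm emission and signal to noise measuring lysate protein binding.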 To be noted: COS7 hTOR1A mutant lysate, 635 nm fluorescence, higher = more signal.
Test [19] deals with Sonic hedgehog protein (Shh). The experiment in a line: small-molecule binders of Shh protein, primary screen, biochemical, small-molecule microarray, 635/667 nm fluorescence (AID 1151).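 Also: Shh protein binding to compounds spotted on small-molecule microarray slides; score combines spot fluorescence intensity with signal-to-noise across triplicate slides.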 To be noted: small-molecule microarray binding, 635 nm fluorescence; higher = more signal.

The structures appear in SMILES notation. The source made the active and inactive calls. Unless noted, no rule for the calls is given here.

Chain of Follistatin (Homo sapiens) (P19883 whole entry, looked up): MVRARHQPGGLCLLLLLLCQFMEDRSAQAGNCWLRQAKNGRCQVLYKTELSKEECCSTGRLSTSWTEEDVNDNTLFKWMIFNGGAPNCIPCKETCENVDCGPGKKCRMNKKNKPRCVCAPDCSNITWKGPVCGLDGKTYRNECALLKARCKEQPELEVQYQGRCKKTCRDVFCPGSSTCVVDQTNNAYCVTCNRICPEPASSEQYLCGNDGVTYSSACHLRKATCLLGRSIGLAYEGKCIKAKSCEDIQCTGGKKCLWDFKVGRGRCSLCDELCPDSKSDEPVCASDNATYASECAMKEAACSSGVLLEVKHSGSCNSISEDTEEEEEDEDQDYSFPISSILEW
Chain of Fibroblast growth factor 2 (Homo sapiens) (P09038 whole entry, looked up): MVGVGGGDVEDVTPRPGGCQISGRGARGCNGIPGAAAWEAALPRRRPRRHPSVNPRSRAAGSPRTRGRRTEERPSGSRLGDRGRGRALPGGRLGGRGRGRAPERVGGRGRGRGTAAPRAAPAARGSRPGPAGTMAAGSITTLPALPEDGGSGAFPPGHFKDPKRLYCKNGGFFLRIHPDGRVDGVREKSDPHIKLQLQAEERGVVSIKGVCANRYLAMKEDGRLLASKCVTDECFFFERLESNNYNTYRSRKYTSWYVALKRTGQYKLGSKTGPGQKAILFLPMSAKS

Turning to `CC(C)N1CC=CC23O[C@@H]4C=CCCOC(=O)C4[C@H]2C(=O)N(CCCCCO)[C@@H]3C1=O` (stereo not given in full), the composite z-score in test [1] is 3; in [2], -0.349; in test [3] it was -0.133; in test [4] it was 0.834; in test [5], -1.21; in test [6], -0.886. Besides, the composite z-score is -0.376 in the test on Lefty1; 0.717 in test [8]; -0.135 in [10]; 1.88 in [15]; -0.224 in test [16]; -1.35 in the test with Torsin-1A (Homo sapiens) [17]. For the same molecule, the composite z-score with Torsin-1A (Homo sapiens) [18] is -1.12; in [19], 0.0551. In addition, the z-score is 1.34 in test [7]; 0.0137 (inactive) in test [9]; 0.317 (inactive) in test [11]; -1.18 (inactive) in test [12]; 0.199 (inactive) in test [13]; -0.695 (inactive) in [14].
`O=C1O[C@@H](c2ccccc2)[C@@H](c2ccccc2)N2[C@@H](c3ccc(OCCO)cc3)[C@]3(C(=O)Nc4ccc(C#CCCO)cc43)[C@@H](C(=O)Nc3nc4ccccc4s3)[C@H]12`: the composite z-score in [1] was 0.324; in test [2], 1.13; in test [3], 0.256; in test [4], 0.978; in [5], 1.4; in test [6], 0.474. The composite z-score in the test on Lefty1 came out at 0.502; in test [8], 0.468; in test [10], 0.482; in [15] it was 1.05; in test [16], 0.0291; with Torsin-1A (Homo sapiens) [17] it was 0.222. The values for the composite z-score (with Torsin-1A (Homo sapiens) [18]; in test [19]) were 0.79 and 0.589, respectively. Further, the z-score was -2.19 in [7]; -0.7 (inactive) in [9]; -2.56 (inactive) in [11]; -0.397 (inactive) in test [12]; 0.389 (inactive) in test [13]; 0.0759 (inactive) in [14].
Consider `CC=CC(O)C1C=CC2C(=O)N(C)C(=O)C2N1NC(=O)OC(C)(C)C` (stereo not given), for which the composite z-score was 0.831 in [1]; 0.347 in [2]; -0.116 in test [3]; 0.516 in test [4]; 0.767 in [5]; 0.812 in test [6]. Besides, the composite z-score amounted to 0.0938 with Lefty1; 0.838 in test [8]; 0.155 in test [10]; 0.32 in test [15]; 0.038 in [16]; 0.831 with Torsin-1A (Homo sapiens) [17]. The composite z-score in the test with Torsin-1A (Homo sapiens) [18] was determined as 0.229; in test [19], 0.0729. In addition, the z-score in test [7] was -0.559; in test [9] it was -0.645 (inactive); in test [11] it was 0.477 (inactive); in test [12], 0.433 (inactive); in test [13], 1.01 (inactive); in [14] it was 0.742 (inactive).
Take `CCCC=C(CCC)[C@@H](NC(=O)c1ccccc1)c1ccc(C(=O)OC)cc1`: the composite z-score in [1] was 0.877; in [2], 0.598; in [3], -0.17; in test [4], 0.214; in [5], 1.06; in test [6] it was 1.1. Also, the composite z-score is 0.439 with Lefty1; -0.0525 in test [8]; 0.675 in [10]; -0.0576 in [15]; 0.326 in [16]; 0.615 in the test with Torsin-1A (Homo sapiens) [17]. Besides, the composite z-score came to 0.546 in the test with Torsin-1A (Homo sapiens) [18] and 0.293 in test [19]. The z-score in test [7] is -1.71; in test [9] it was 1.5 (inactive); in test [11], -4.41 (inactive); in [12], -0.947 (inactive); in test [13], -0.379 (inactive); in test [14], 0.0425 (inactive).
Take `COc1ccc([Si](C)(C)[C@H]2[C@H](CCO)O[C@@]3(C(=O)N(Cc4ccccc4)c4ccc(N(C=O)c5ccccc5)cc43)[C@@H]2C)cc1`: the composite z-score in [1] came out at 0.359; in test [2], 0.644; in test [3], 0.274; in test [4], 0.605; in test [5], 0.919; in test [6], 0.25. For the same molecule, the composite z-score was 1.01 with Lefty1; 0.153 in test [8]; 0.078 in [10]; 0.593 in test [15]; 0.122 in test [16]; -0.0549 with Torsin-1A (Homo sapiens) [17]. Moreover, the results for the composite z-score (with Torsin-1A (Homo sapiens) [18]; in test [19]) were 0.865 and 1.52, respectively. Besides, the z-score in test [7] was 0.821; in test [9] it was 0.457 (inactive); in test [11], -6.74 (inactive); in test [12], -0.862 (inactive); in test [13] it was 2.08 (inactive); in test [14] it was -0.993 (inactive).
